# pAkt inh = HTS Assay for Inhibitors of Akt Phophorylation: Primary Screen | Neuro2A IGF-stimulated pAkt S473 HTRF, 20 min; stronger effect = lower value | AID 651550, 2012 | activity change, % for hits at 50 µM | 360,000 tested, 0.32% active; in the data active means activity change below about -80%; inconclusive means mostly about -51% to -80%; further: on the % scale 0 is the no-effect control and ±100 the full control effect
#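 Neuro2A cells (4,500/well, DMEM with 0.5% FBS) were treated with compound at a single 50 µM final concentration, stimulated with 6 nM IGF for 20 min at 37 °C, and lysed. Phospho-Akt Ser473 was read by HTRF as 665/615 ratio ×10^4.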
# gsp agonist = qHTS for Agonist of gsp, the Etiologic Mutation Responsible for Fibrous Dysplasia/McCune-Albright Syndrome: qHTS; 340,000 tested, 0.13% active; gsp mutant cells, cAMP HTRF, 30 min; AID 624287, 2012; Potency, µM (titrated, usually from 76.9 µM), for the others: at the highest dose activation (cAMP increase), most hits filed as activators; active means well fitted activation curve with a large enough effect; inconclusive means small, poorly fitted or top-dose-only effect, or another doubt; inactive means no such curve, though single readings can be large or run the other way; cell line not stated here;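 further: phosphodiesterase inhibitor Ro 20-1724 added with compounds to block cAMP breakdown; potency means the concentration at half of the fitted maximal effect; nearly all actives have a fitted effect of over 60% in size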
#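 Cells stably selected in G418 were plated at 2000/well, grown 16-24 hr, then given compounds in DMSO with the PDE inhibitor […] (300 uM solution added) for 30 min at 37C; cAMP was read by HTRF.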
# TSHR antagonist = Antagonists of the Thyroid Stimulating Hormone Receptor: HTS campaign | Thyrotropin receptor (Homo sapiens), P16473 | 330,000 tested, 0.2% active | activity change, negative = inhibition, % at 11.5 µM | TSHR-expressing cells, TSH-stimulated cAMP HTRF, 2 h; stronger effect = lower value;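 active means activity change below a set negative limit, meaning inhibition stronger than a set level, cut at about -70% in these data; inconclusive means activity change between two set negative limits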; further: on the % scale 0 is the no-effect control and ±100 the full control effect
# Target sequence (P16473 whole entry, looked up): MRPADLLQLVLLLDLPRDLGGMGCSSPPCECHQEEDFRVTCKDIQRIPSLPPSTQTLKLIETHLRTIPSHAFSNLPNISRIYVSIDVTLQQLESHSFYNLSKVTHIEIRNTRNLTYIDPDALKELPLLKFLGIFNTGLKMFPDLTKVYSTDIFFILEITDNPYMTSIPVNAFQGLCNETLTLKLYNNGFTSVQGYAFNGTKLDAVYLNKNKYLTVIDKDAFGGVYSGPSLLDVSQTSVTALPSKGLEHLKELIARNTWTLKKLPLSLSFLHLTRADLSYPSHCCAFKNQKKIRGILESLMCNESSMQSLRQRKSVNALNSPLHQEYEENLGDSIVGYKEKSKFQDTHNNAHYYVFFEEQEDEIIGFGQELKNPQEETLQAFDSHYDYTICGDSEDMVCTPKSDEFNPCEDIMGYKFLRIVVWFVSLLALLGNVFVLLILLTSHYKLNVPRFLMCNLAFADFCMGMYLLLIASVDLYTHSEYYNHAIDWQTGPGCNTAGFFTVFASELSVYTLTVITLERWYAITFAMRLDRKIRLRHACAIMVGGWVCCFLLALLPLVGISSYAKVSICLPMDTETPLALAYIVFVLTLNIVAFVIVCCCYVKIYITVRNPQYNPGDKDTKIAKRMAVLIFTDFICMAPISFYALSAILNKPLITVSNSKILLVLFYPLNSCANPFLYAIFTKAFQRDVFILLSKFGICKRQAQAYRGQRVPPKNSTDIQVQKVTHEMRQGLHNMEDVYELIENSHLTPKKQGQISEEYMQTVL
#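 Antagonism was scored as loss of TSH-driven cAMP in TSHR cells, stimulated with 4nM TSH (EC80) for 2 hours at 37 deg C and detected by homogeneous HTRF competition immunoassay.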
# RXFP1 agonist = qHTS Assay for Agonists of the Relaxin Receptor RXFP1; Relaxin receptor 1 (Homo sapiens), Q9HBX9; HEK293T-RXFP1 cAMP TR-FRET, 30 min; response scale: percent of porcine relaxin response, buffer zero; Potency, µM (titrated, usually from 57.5 µM), inactives show at the top dose activation, usual class: activators; 370,000 tested, 0.3% active; active means well fitted activation curve with a large enough effect; inconclusive means small, poorly fitted or top-dose-only effect; further: potency means the concentration at half of the fitted maximal effect; on the % scale 0 is the no-effect control and ±100 the full control effect; nearly all actives have a fitted effect of over 60% in size
#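 HEK293 cells stably expressing RXFP1, treated 30 min at 37C with compounds plus PDE4 inhibitor Ro 20174; cAMP measured by HTRF TR-FRET. Normalized to buffer and 29 nM porcine relaxin; EC50 by Hill fit.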
# gsp antag = qHTS for Antagonists of gsp, the Etiologic Mutation Responsible for Fibrous Dysplasia/McCune-Albright Syndrome: qHTS | gsp-mutant cells, cAMP HTRF, 30 min | Potency, µM (top dose mostly 76.9 µM), inactives show top-dose activity change, negative = inhibition, actives largely listed as inhibitors | 340,000 tested, 0.4% active; calls by dose curve; cell line not stated here;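 further: intracellular cAMP measured with PDE inhibitor Ro 20-1724 present during compound exposure; potency means the concentration at half of the fitted maximal effect; on the % scale 0 is the no-effect control and ±100 the full control effect; nearly all actives have a fitted effect of over 65% in size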
#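 Cells, 2000/well, grown 16–24 h in DMEM 10% FBS with 0.5 mg/ml G418, then compounds plus […] (300 uM addition stock), 30 min at 37C. cAMP read by HTRF (cAMP-d2 and anti-cAMP antibody-K in lysis buffer) after 30 min RT.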
# RXFP1 antag = qHTS Assay for Antagonists of the Relaxin Receptor RXFP1 | activity change, negative = inhibition, % at 57.5 µM | HEK293-RXFP1, relaxin-stimulated cAMP HTRF, 30 min; stronger effect = lower value | 350,000 tested, 0.59% active;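 active means activity change of -60% or lower, but not beyond a set lower limit; inconclusive means change between -60% and -40%, or beyond the set limit; inactive means change above -40%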; further: on the % scale 0 is the no-effect control and ±100 the full control effect
# * marks the source's active call; other numbers are inactive results; i = inactive; u = inconclusive; x = no result given; [ ] = another dose, or the depositor's remark. A selection: hits, their analogues and other compounds. The true share with any hit is near 1.3%.
SMILES,pAkt inh,gsp agonist,TSHR antagonist,RXFP1 agonist,gsp antag,RXFP1 antag
C=CCn1c(SCC(=O)Nc2sccc2C(N)=O)nc2sc(CC)cc2c1=O,-111%*,6%,-13,1%,-29%,-7
Cn1c(CCC(=O)OCC(=O)NCc2ccc3c(c2)OCO3)nc(=O)c2ccccc21,i,2%,8,1%,7%,-1
O=C(Cn1c(=O)n2nc(-c3cccc(F)c3)nc2c2ccccc21)N1CCN(c2ccc(F)cc2)CC1,x,x,x,3%,x,-11
CCCCCCSc1ccc(-c2nc3ccc(Cl)cn3c2NCCCC)cc1OC,i,x,-83*,x,9%,x
CCCCn1c(N)c(N(CCOC)C(=O)c2ccc(-c3ccccc3)cc2)c(=O)[nH]c1=O,i,u,2,0%,2%,-18
CN(C)CCCN(C(=O)c1ccc2ccccc2c1)c1nc2cc3c(cc2s1)OCO3,i,-56%,-2,0%,6%,-61*
CCCC(CCC)(C(=O)OCC)C(=O)OCC,x,x,x,x,x,-12
CC1CCN(S(=O)(=O)c2ccc3c(c2)CCC(=O)N3CC(=O)Nc2cccc(C#N)c2)CC1,x,x,-9,2%,x,-3
COc1cccc(NC(=O)CN(C)C(=O)c2cc(-c3ccc(F)cc3)nc3ccccc23)c1,i,-18%,-11,-2%,40µM*,u
Fc1ccc2[nH]c3c(N4CCN(c5ccccc5)CC4)ncnc3c2c1,-90%*,17%,-89*,0%,u,-31
CN(C(=O)NC1CC(=O)N(c2ccc3c(c2)OCCO3)C1)c1ccccc1 (stereo unspecified),i,9%,15,-1%,4%,-1
CCOC(=O)N1CCN(C(=O)CSCC(=O)Nc2nc(-c3ccc4c(c3)OCO4)cs2)CC1,i,-19%,-11,0%,35µM*,2
CCOC(=O)N1CCN(C(=O)CSCC(=O)Nc2nc(-c3ccc(C)cc3)cs2)CC1,i,-4%,14,0%,32µM*,1
C/C(=N\NC(=O)c1ccc(Br)cc1)c1ccccc1,-111%*,15%,-21,-1%,12%,-4
O=C(/C=C/c1ccc(F)cc1)c1ccc(N2CCOCC2)cc1,i,7%[15.4 µM],-21,0%,6%,0
O=c1[nH]c(SCc2n[nH]c(=S)n2-c2ccccc2)nc2sc3c(c12)CCC3,i,3%,6,4%,6%,-67*
Cc1ccccc1C(=O)N1CC/C(=N/OS(=O)(=O)O)c2ccc(Cl)cc21,x,x,x,x,x,-15
CSCCC(NC(=O)COc1ccccc1)C(=O)N1CC(C)OC(C)C1 (stereo unspecified),i,40%,2,1%,9%,-2
COc1cccc(NC(=O)Cn2c3ccc(OC)cc3c3nc4n(c(=O)c32)CCS4)c1,i,u,53,10µM*,0%,4
N#Cc1cccc2cccc(S(=O)(=O)N3CCOCC3)c12,i,-43%,-1,3%,2%,-3
COc1cccc(/C=N/Nc2nnc3c(n2)[nH]c2ccccc23)c1OC,i,16%,-4,-1%,-7%,-61*
O=C(N/N=C/c1ccc(O)cc1)c1csc2ccccc12,-107%*,-27%,6,1%,-10%,-8
O=C(Nc1ccc(Cl)c(S(=O)(=O)N2CCOCC2)c1)c1ccc(OCC2CCCO2)cc1 (stereo unspecified),i,-32%,-87*,-1%,32µM*,-30
Cc1cccc(OCc2nnc(N)s2)c1C,-120%*,16%,-19,2%,-6%,-3
Cc1cccc(-c2nc(SCc3cc(=O)c4c(C)cc(C)cc4[nH]3)n[nH]2)c1,x,x,x,-3%,x,-70*
SMILES,pAkt inh,gsp agonist,TSHR antagonist,RXFP1 agonist,gsp antag,RXFP1 antag
Cc1cc(/C=C2\C(=N)N3N=CSC3=NC2=O)c(C)n1Cc1ccccc1,i,-1%[15.4 µM],-11,-2%,-9%,-28
CCCc1nnc(NC(=O)c2nc(S(=O)(=O)Cc3ccc(C)cc3)ncc2Cl)s1,i,-11%,-41,-3%,28µM*,-11
Cc1[nH]cnc1-c1ccc(Cl)cc1,x,x,x,x,x,13
Cc1cc(NC(=O)CSc2ncccn2)no1,i,-51%,0,0%,7%,14
CN(CC(=O)Nc1nc2ccccc2s1)S(=O)(=O)c1ccc(Cl)cc1,i,-7%,-18,0%,32µM*,-18
Cc1ccc(Nc2c([N+](=O)[O-])c(=O)n(C)c3ccccc23)cc1,i,-12%[15.4 µM],0,2%,-2%,7
COc1cccc(C=NNc2nc3ccccc3s2)c1OC,i,24%,x,x,5%,-27
Cc1cnc(NC(=O)CC(C)c2ccccc2)s1 (stereo unspecified),i,-9%,-4,8%,16%,-1
Cc1cccc(OCC(O)CNC(C)(C)C)c1C (stereo unspecified),x,x,x,x,x,11
COc1ccccc1N1CCN(C(=O)CCC(=O)N2CCN(c3ccc(F)cc3)CC2)CC1,i,-39%,-124*,0%,-14%,-7
CC(C)(C)C1CCC(CC2=C(O)c3ccccc3C(=O)C2=O)CC1 (stereo unspecified),x,x,x,x,x,-13
Cc1cccc(N2CCN(C(=O)C3CCN(S(=O)(=O)c4cccc5nsnc45)CC3)CC2C)c1 (stereo unspecified),i,17%,-16,0%,35µM*,-8
COc1ccc(-n2c(=S)[nH]c3cc(C(=O)NCc4ccc(F)cc4)ccc3c2=O)c(OC)c1,i,7%[15.4 µM],0,0%,25µM*,-17
Cc1ccc(CSc2nc3ccsc3c(=O)n2Cc2ccccn2)cc1,i,-47%,-2,0%,-17%,3
COc1cc(C(=O)Nc2nnc(S(=O)(=O)N(C)c3ccccc3)s2)cc(OC)c1OC,x,x,x,0%,x,-64*
COc1ccc(C(=O)/C=C2/Sc3cc4c(cc3N2C)OCO4)cc1,i,u,6,u,2%,4
CC1OC(O[C@H]2CC[C@]3(C)C4C=C[C@]56OC[C@@]7(CC[C@@H](C)[C@H](C)C75)[C@H](O)C[C@@]6(C)[C@]4(C)CC[C@H]3C2(C)C)C(OC2OC(CO)C(O)C(O)C2OC2OCC(O)C(O)C2O)C(O)C1O (stereo partly specified),x,x,-1,1%,x,x
O=C(/C=C/c1ccc([N+](=O)[O-])cc1)c1ccco1,i,1%,2,1%,4%,-3
CCNc1nc(Oc2ccc(C(=O)OCC)cc2)nc(SC)n1,-121%*,-24%,-3,1%,-12%,-10
